# From the antibiotic and cytotoxicity screens of Wong et al. (2023)
# Screen size: about 39,000 compounds; about 3,300 (8.5%) were called active. This excerpt belongs to a sample that is enriched for actives.
# System: HepG2
# Experiment: cytotoxicity call (relative viability < 0.9)
# Settings: 10 µM
row,SMILES,cytotoxicity call
1,C=CC[C@@H](CC(=O)N[C@H](CO)Cc1ccccc1)C(=O)N[C@H](COC(=O)[C@@H](CC=C)Cc1ccc(F)cc1)Cc1c[nH]c2ccccc12,inactive
2,COc1ccc(CN(C)C[C@H]2OCCCC[C@H](C)Oc3ccc(NC(=O)Nc4ccc(OC)cc4)cc3C(=O)N([C@@H](C)CO)C[C@@H]2C)cc1,active
3,COc1ccc(S(=O)(=O)N(C)C[C@H]2OCCCC[C@H](C)Oc3ccc(NC(=O)NC4CCCCC4)cc3C(=O)N([C@H](C)CO)C[C@H]2C)cc1,inactive
4,COc1ccc(S(=O)(=O)N(C)C[C@H]2OCCCC[C@@H](C)Oc3ccc(NC(=O)Nc4c(C)noc4C)cc3C(=O)N([C@H](C)CO)C[C@@H]2C)cc1,inactive
5,COc1ccc(S(=O)(=O)N(C)C[C@H]2OCCCC[C@@H](C)Oc3ccc(NS(=O)(=O)c4ccc(Cl)cc4)cc3C(=O)N([C@H](C)CO)C[C@H]2C)cc1,active
6,Cc1cc(C)n(-c2nc3c(c(=O)n(CCN4CCOCC4)c(=O)n3C)n2C)n1,inactive
7,CCCCCCc1ccc(O)cc1O [listing 2 of 2 here],active
8,CCOC(=O)c1cc2c(c(-c3cccc(Br)c3)n1)[C@@H](CCO[Si](C)(C)C(C)(C)C)N([S@](=O)C(C)(C)C)C2,inactive
9,COc1ccc(S(=O)(=O)Nc2ccc3c(c2)C(=O)N([C@H](C)CO)C[C@@H](C)[C@H](CN(C)Cc2ccc(C(F)(F)F)cc2)OCCCC[C@H](C)O3)cc1,inactive
10,Cc1noc(C)c1NC(=O)N(C)C[C@H]1OCCCC[C@H](C)Oc2ccc(NC(=O)CCC(F)(F)F)cc2C(=O)N([C@H](C)CO)C[C@@H]1C,inactive
11,C[C@@H]1CCCCO[C@H](CN(C)S(=O)(=O)c2ccccc2)[C@@H](C)CN([C@@H](C)CO)C(=O)c2cc(NS(=O)(=O)c3cn(C)cn3)ccc2O1,inactive
12,C=CCC[C@@H](Cc1ccc(F)cc1)C(=O)OC[C@@H](NC(=O)[C@H](CC=C)CC(=O)N(CCO)Cc1ccccc1)c1ccccc1,inactive
13,NC(=O)CSc1nnnn1-c1cccc(O)c1,inactive
14,COc1ccc2c3c([nH]c2c1)[C@@H](CO)N(C[C@]13CN(CCc2ccccc2)C1)C(=O)CN1CCOCC1,inactive
15,C[C@H]1CCCCO[C@H](CN(C)CC2CC2)[C@@H](C)CN([C@@H](C)CO)C(=O)c2cc(NC(=O)CCC(F)(F)F)ccc2O1,inactive
16,C[C@H](CO)N1C[C@H](C)[C@@H](CN(C)Cc2ccc(C(=O)Nc3ccccc3N)cc2)OCCCC[C@H](C)Oc2ccc(N(C)C)cc2C1=O,inactive
17,O=C(C[C@H]1CC=CC[C@H](NC(=O)OCC2c3ccccc3-c3ccccc32)C(=O)OCCNC1=O)NCCO,inactive
18,COC(=O)[C@H](Cc1ccccc1)N1CC(/C=C/C2CC2)=C[C@@H]1[C@@H](O)CCn1cc(-c2ccc(C(=O)NO)s2)nn1,inactive
19,C[C@H]1CN([C@@H](C)CO)C(=O)c2cccc(NC(=O)C3CCCCC3)c2O[C@@H]1CN(C)S(=O)(=O)c1cn(C)cn1,inactive
20,Cc1noc(C)c1S(=O)(=O)Nc1ccc2c(c1)CC(=O)N([C@H](C)CO)C[C@@H](C)[C@H](CN(C)C(=O)Nc1ccccc1)O2,inactive
21,COCC(=O)Nc1ccc2c(c1)C(=O)N(C)[C@H]1CC[C@@H](CC(=O)NCc3ccc(OC)cc3)O[C@@H]1CO2,inactive

row,SMILES,cytotoxicity call
1,COc1nc(N)nc2c1ncn2[C@@H]1O[C@H](CO)[C@@H](O)[C@@H]1O,inactive
2,C[C@@H]1CN([C@@H](C)CO)C(=O)c2cc(-c3cncnc3)cnc2O[C@H]1CN(C)C(=O)Nc1ccc2c(c1)OCO2,inactive
3,CC(C)NC(=O)Nc1ccc2c(c1)CC(=O)N([C@H](C)CO)C[C@@H](C)[C@H](CN(C)S(=O)(=O)c1ccccc1)O2,inactive
4,CCCCCCc1ccc(O)cc1O [listing 1 of 2 here],inactive
5,Cc1ccccc1-c1ccc2c(c1)O[C@@H](CN(C)C(=O)Nc1ccc(C(F)(F)F)cc1)[C@H](C)CN([C@H](C)CO)S2(=O)=O,inactive
6,C[C@@H]1CN([C@@H](C)CO)S(=O)(=O)c2ccc(C#Cc3ccccc3F)cc2O[C@@H]1CN(C)C(=O)Cc1cccnc1,active
7,C[C@@H]1CN([C@@H](C)CO)C(=O)CCCn2nncc2CO[C@H]1CN(C)Cc1ccc(C(=O)Nc2ccccc2N)cc1,inactive
8,C[C@H](CO)N1C[C@H](C)[C@H](CN(C)Cc2ccccc2)Oc2ccc(NC(=O)Cn3cnnn3)cc2C1=O,inactive
9,COc1ccc(C#Cc2cccc(-c3nc(C(=O)N[C@@H]4CCN(Cc5ccccc5)C4)cc4c3[C@@H](CCO)N(S(=O)C(C)(C)C)C4)c2)cc1OC (stereo partly drawn),inactive
10,Oc1c(Cl)cc(Cl)c(Cl)c1Cc1c(O)c(Cl)cc(Cl)c1Cl,active
11,C[C@@H]1CN([C@@H](C)CO)C(=O)Cc2cc(NS(C)(=O)=O)ccc2O[C@H]1CN(C)S(=O)(=O)c1ccccc1,inactive
12,Cc1noc(C)c1S(=O)(=O)Nc1ccc2c(c1)C(=O)N([C@H](C)CO)C[C@H](C)[C@H](CN(C)S(C)(=O)=O)OCCCC[C@@H](C)O2,inactive
13,O=C(C[C@H]1CC[C@@H]2[C@H](COC[C@@H](O)CN2C(=O)Nc2cccc(F)c2)O1)NCCCN1CCOCC1,inactive
14,C[C@@H]1CCCCO[C@H](CN(C)Cc2ccc(Cl)c(Cl)c2)[C@H](C)CN([C@@H](C)CO)C(=O)c2cc(NC(=O)Nc3ccc(C(F)(F)F)cc3)ccc2O1,active
15,COc1ccccc1S(=O)(=O)N(C)C[C@H]1OCc2cn(nn2)CCCC(=O)N([C@@H](C)CO)C[C@@H]1C,inactive
16,O=C(Nc1cc(C(=O)Nc2ccc(S(=O)(=O)O)cc2S(=O)(=O)O)cc(C(=O)Nc2ccc(S(=O)(=O)O)cc2S(=O)(=O)O)c1)Nc1cc(C(=O)Nc2ccc(S(=O)(=O)O)cc2S(=O)(=O)O)cc(C(=O)Nc2ccc(S(=O)(=O)O)cc2S(=O)(=O)O)c1,inactive
17,COCCNC(=O)C[C@H]1C[C@H]2c3cc(NC(=O)CN(C)C)ccc3O[C@H]2[C@@H](CO)O1,inactive
18,C[C@@H]1CCCCO[C@H](CN(C)C(=O)CCC(F)(F)F)[C@@H](C)CN([C@@H](C)CO)C(=O)c2cc(NC(=O)Cc3ccccc3)ccc2O1,inactive
19,Cc1ccccc1[C@@H](c1ncccc1C)N(C)C(=O)C1CCN(CCOc2ccc(Cl)cc2Cl)CC1,inactive
20,CCCN(C)C[C@@H]1OCCCC[C@@H](C)Oc2ccc(NS(=O)(=O)c3cn(C)cn3)cc2C(=O)N([C@H](C)CO)C[C@@H]1C,inactive
21,COC(=O)C[C@@H]1CC[C@H]2[C@H](COc3ccc(NS(=O)(=O)c4ccccc4Cl)cc3C(=O)N2C)O1,inactive

row,SMILES,cytotoxicity call
1,C[C@H](CO)N1C[C@H](C)[C@@H](CN(C)Cc2ccc(Oc3ccccc3)cc2)Oc2ccc(NS(=O)(=O)c3ccccc3)cc2CC1=O,inactive
2,Cc1cc(O)cc2c1O[C@](C)(CCC[C@H](C)CCC[C@H](C)CCCC(C)C)CC2,inactive
3,Cc1noc(C)c1NC(=O)Nc1ccc2c(c1)C(=O)N([C@H](C)CO)C[C@H](C)[C@@H](CN(C)CC1CCCCC1)OCCCC[C@H](C)O2,inactive
4,C[C@@H]1CN([C@H](C)CO)C(=O)c2cccc(NC(=O)C3CCCCC3)c2O[C@H]1CN(C)Cc1ccc(C(=O)Nc2ccccc2N)cc1,inactive
5,C[C@H]1CN([C@@H](C)CO)C(=O)c2cccc(NC(=O)Nc3ccc(C(F)(F)F)cc3)c2O[C@H]1CN(C)C(=O)Nc1ccc(F)cc1,active
6,COc1ccc([Si](C)(C)[C@H]2[C@H](CC(=O)N3CCC[C@H]3CO)O[C@@]3(C(=O)N(Cc4cccc(N5C(=O)c6cccc7cccc5c67)c4)c4ccccc43)[C@@H]2C)cc1,inactive
7,O=C(C[C@@H]1CC[C@@H]2[C@H](COC[C@H](O)CN2S(=O)(=O)c2ccc(Cl)cc2)O1)N1CCc2ccccc2C1,inactive
8,COc1ccc(CCC(=O)c2c(O)cc(O[C@@H]3O[C@H](CO)[C@@H](O)[C@H](O)[C@H]3O[C@@H]3O[C@@H](C)[C@H](O)[C@@H](O)[C@H]3O)cc2O)cc1O,inactive
9,CN[C@@H]1[C@@H](C)O[C@@H](O[C@H]2[C@H](C)O[C@@H](O[C@@H]3/C(C)=C/C[C@@H]4C[C@@H](C[C@]5(C=C[C@H](C)[C@@H](C(C)C)O5)O4)OC(=O)[C@@H]4C=C(C)[C@@H](O)[C@H]5OC/C(=C\C=C\[C@@H]3C)[C@]54O)C[C@@H]2OC)C[C@H]1OC,active
10,Cc1ccc(S(=O)(=O)Nc2ccc3c(c2)C(=O)N([C@@H](C)CO)C[C@@H](C)[C@@H](CN(C)S(=O)(=O)c2ccc(Cl)cc2)OCCCC[C@@H](C)O3)cc1,inactive
11,CN1CCN(C(=O)C[C@H]2CC[C@H]3[C@@H](COC[C@H](O)CN3C(=O)C3CCOCC3)O2)CC1,inactive
12,C=CCN1C(=O)[C@@H]2[C@@H](C1=O)[C@@H]1C=C[C@@H]2C1,inactive
13,COc1ccc(NC(=O)Nc2ccc3c(c2)[C@@H]2C[C@H](CC(=O)NCc4ccccn4)O[C@H](CO)[C@@H]2O3)cc1,inactive
14,CCCN1C[C@@H](C)[C@@H](OC)CN(C)C(=O)c2cc(NS(=O)(=O)c3cn(C)cn3)ccc2OC[C@H]1C,inactive
15,COc1ccc(NC(=O)Nc2ccc3c(c2)C(=O)N([C@H](C)CO)C[C@@H](C)[C@@H](CN(C)CC2CCCCC2)OCCCC[C@@H](C)O3)cc1,active
16,C[C@@H]1CCCCO[C@@H](CN(C)C(=O)c2ccccc2)[C@H](C)CN([C@H](C)CO)C(=O)c2cc(NC(=O)Nc3ccccc3)ccc2O1,inactive
17,COc1ccc([C@H]([C@@H](O)Cc2ccccc2)N(CC#C[C@@H](O[Si](c2ccccc2)(c2ccccc2)C(C)(C)C)c2ccccc2)[C@@H](Cc2ccccc2)C(OC)OC)cc1,inactive
18,Nc1nc(=O)c2c([nH]1)NC[C@H](CNc1ccc(C(=O)N[C@@H](CCC(=O)O)C(=O)O)cc1)N2C=O,inactive
19,CC1(C)CC[C@]2(C(=O)O[C@@H]3O[C@H](CO)[C@@H](O)[C@H](O)[C@H]3O)CC[C@]3(C)C(=CC[C@H]4[C@@]5(C)CC[C@@H](O[C@@H]6O[C@H](C(=O)O)[C@@H](O[C@@H]7OC[C@@H](O)[C@H](O)[C@H]7O)[C@H](O[C@@H]7OC[C@](O)(CO)[C@H]7O)[C@H]6O)C(C)(C)[C@@H]5CC[C@]43C)[C@@H]2C1,inactive
20,Cc1ccc(S(=O)(=O)N(C)C[C@@H]2Oc3c(NS(=O)(=O)c4cccs4)cccc3C(=O)N([C@@H](C)CO)C[C@H]2C)cc1,inactive
21,C[C@@H]1CCCCO[C@H](CN(C)S(=O)(=O)c2ccc(F)cc2)[C@@H](C)CN([C@@H](C)CO)C(=O)c2cc(NC(=O)C3CCCCC3)ccc2O1,inactive
